# Experimental data from PubChem BioAssay AID1220 (Sanford-Burnham Center for Chemical Genomics, 2008).
# The whole screen tested about 190,000 compounds, of which about 1,300 (0.68%) were called active. This is one part of a sample in which actives are shown more often than they occur. Unmarked numbers belong to inactive results. No stated cut-off is given here; in the data, active means inhibition above about 50%; inactive means the rest.
# Molecular target: Mannose-6-phosphate isomerase (Homo sapiens) (UniProt P34949)
# Test: MPI inhibition at elevated mannose 6-phosphate – biochemical, fluorescence intensity, high mannose 6-phosphate, primary screen (AID 1220)
# Conditions: recombinant PMI enzyme, coupled fluorescence intensity; at 20 µM; active compounds read high
# Sequence of Mannose-6-phosphate isomerase (Homo sapiens) (P34949 whole entry, looked up): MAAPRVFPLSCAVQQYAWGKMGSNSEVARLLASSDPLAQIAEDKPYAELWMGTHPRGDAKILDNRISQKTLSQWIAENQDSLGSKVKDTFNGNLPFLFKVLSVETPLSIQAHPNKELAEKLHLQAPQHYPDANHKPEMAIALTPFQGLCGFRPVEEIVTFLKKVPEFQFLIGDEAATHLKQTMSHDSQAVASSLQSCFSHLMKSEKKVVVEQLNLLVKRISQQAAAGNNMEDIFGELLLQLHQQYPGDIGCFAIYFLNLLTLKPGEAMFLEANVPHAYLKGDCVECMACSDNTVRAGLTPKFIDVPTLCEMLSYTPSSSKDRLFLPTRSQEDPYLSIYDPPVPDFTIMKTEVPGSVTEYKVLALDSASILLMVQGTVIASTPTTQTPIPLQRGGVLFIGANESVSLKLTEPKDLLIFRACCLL
row,Compound,inhibition
1,CCC1Cc2c(nc(N)c3c(N)nc(N4CCOCC4)c(C#N)c23)O1 (stereo not given),61.5% (active)
2,COc1ccc(S(=O)(=O)N2CCOC2CNC(=O)C(=O)NCCc2ccc(OC)c(OC)c2)cc1 (stereo not given),-0.2%
3,CN(C)CCCN(Cc1cc2cc3c(cc2[nH]c1=O)OCO3)C(=S)NCc1ccco1,30.6%
4,COc1cc(C2CC(=O)NC3=C2C(=O)CC(C)(C)C3)ccc1O (stereo not given),4.3%
5,O=C(NCc1ccccc1)C1=C[C@@H](c2coc3ccccc3c2=O)C[C@@H](OCCCCO)O1,8.5%
6,O=C(CSc1ccc2nnc(-c3ccccc3)n2n1)NCc1ccc2c(c1)OCO2,2.7%
7,CCOc1cc(NC(=S)NCCCN2CCOCC2)c(OCC)cc1NC(=O)c1cccs1,56.1% (active)
8,CCOC(=O)C1=C(CSc2nc(C)cc(C)c2C#N)OC(N)=C(C#N)C1c1ccccc1 (stereo not given),47%
9,O=C(NCc1ccccc1)C1=C[C@@H](c2ccc(Br)cc2)C[C@@H](OCCCCO)O1,60.5% (active)
10,COc1ccc(N/C=C(\C(C)=O)c2ccc(OC)c(OC)c2)cc1OC,42.8%
11,COC(=O)c1c(C)nsc1NC(=O)Oc1ccccc1,50.4% (active)
12,CC(C)(C)NC(=O)NC(=O)COC(=O)c1cccc(F)c1,10.3%
13,CCN(CC)S(=O)(=O)c1cccc(C(=O)N/N=C/c2cc(OC)c(O)c(OC)c2)c1,15.5%
14,O=C(NC1CCCCC1)C(c1cc2c(cc1[N+](=O)[O-])OCO2)N1CCCCC1 (stereo not given),46.3%
15,Cn1nc(-c2ccc(C(=O)O)cc2)c2ccccc2c1=O,-4.7%
16,COc1ccc(OC)c2sc(NC(=O)CCSc3ccccc3)nc12,2.1%
17,Cc1nn(C)c(C)c1NC(=O)CC12CC3CC(CC(C3)C1)C2,-1.3%
18,O=C(Nc1ccc2c(c1)OCO2)c1ccc(S(=O)(=O)NCC2CCCO2)cc1 (stereo not given),-2.4%
19,O=C(NC1CCCCC1)C(c1ccco1)N(Cc1ccco1)C(=O)c1ccco1 (stereo not given),-4.5%
20,O=C(O)c1ccc(CSCc2ccco2)cc1,4.1%
21,Cc1cc(C)nc(/N=C2\NC(=O)CC(C(=O)O)N2c2ccc(F)c(Cl)c2)n1 (stereo not given),-5.5%
22,COc1ccc(C2C(C(=O)c3ccc(C)o3)=C(O)C(=O)N2c2cc(C)on2)cc1OC (stereo not given),-22.3%
23,N#C/C(=C\c1ccc(-c2ccc(F)cc2)o1)C(=O)Nc1nc(-c2cccs2)cs1,30.8%
24,c1ccc2c(c1)nc1sccn12,-4.9%
25,O=C(COC(=O)Cc1ccccc1[N+](=O)[O-])NCc1ccccc1Cl,-4%
26,CCOC(=O)C1=C(c2ccccc2)OC(N)=C(C#N)C1c1cccnc1 (stereo not given),11.6%
27,Cc1cc(C)nc(N/N=C/c2cc3c(cc2[N+](=O)[O-])OCO3)n1,1.3%
28,COc1ccc(O[C@H]2C=C[C@@H](c3ccccc3)O[C@@H]2COC(=O)CC/C(C)=N/OC[C@@H](O)COCc2ccco2)cc1,19.3%
29,Cc1cc(Cl)ccc1Oc1ccc(C(N)=O)cc1[N+](=O)[O-],5.8%
30,Cc1ccc(O)c(C=Nc2cc(C)ccc2O)c1,23.3%
